Measurements from PubChem BioAssay AID504434 (National Center for Advancing Translational Sciences (NCATS), 2011).
Activity calls are given as the source filed them. Where a call stands in place of a potency, no number is given. The call rests on the fitted dose curve; in most records, active means well fitted curve in the direction sought with a large enough effect; inconclusive means small, poorly fitted or top-dose-only effect, or effect the other way, or another doubt; inactive means no such curve, though single readings can be large or run the other way.

Assay: Secondary Assay for lipid storage modulators: AML12 cell LDSA assay for probe SAR
Conditions: AML12 lipid droplet accumulation, BODIPY 493/503 imaging, oleate; series mostly up to 46.1 µM
Description: NIH Molecular Libraries Probe Production Centers Network [MLPCN] NIH Chemical Genomics Center [NCGC] MLPCN Grant: 1 R03 MH085686-01 Assay Submitter (PI): Beller, Mathias; Max-Planck-Institut fur Biophysikalische Chemie NCGC Assay Overview: Storing lipids as a reservoir for energy or the anabolism of elementary metabolites is a common feature of probably all cells and is conserved from bacteria to humans. The universal cellular lipid storage organelle is the so-called lipid storage droplet (LD). Although ubiquitous, LDs share a simple structure composed of a hydrophobic core that harbors the storage lipids, which is shielded by a droplet-specific phospholipid monolayer to which proteins are attached. The current model of LD biogenesis involves an incorporation of the lipid core into the membrane leaflets of the endoplasmic reticulum (ER) followed by a subsequent budding-like maturation of a LD, which ultimately pinches off. Once released, LD volume can increase by localized lipogenesis or fusion of existing droplet. Storage lipids are re-mobilized enzymatically by lipase activity. Lipase regulation in the adipocyte is heavily studied and involves multiple components including catecholamine signaling, the LD-associated proteins Perilipin and comparative gene identification (CGI-58) and at least two lipases named hormone sensitive lipase (HSL) and adipocyte triglyceride lipase (ATGL). LD regulation outside of the adipocyte is poorly understood and only few components are known. However, there is an urgent need to learn more about ectopic fat depots as mislocalized storage of lipids, for example in the liver or muscle, is an eminent health problem associated with insulin resistance or the metabolic syndrome.
NCGC Assay Protocol Summary: The assay was performed with AML12 cells, using an oleic acid feeding protocol similar to the S3 assay. We dispensed 4 uL of cells to give 700 cells/well into Greiner bio-one 1,536-well plates (black walled, clear bottom). Triacsin C (Sigma-Aldrich T-4540), an inhibitor of long-chain fatty acyl CoA synthetase that blocks synthesis of triglycerides, was used as a positive control for lipid under-storage using a final concentration of 20 uM. The orexin antagonist, SB408124 - previously identified to stimulate lipid over-storage, was used as a positive control for lipid over-storage using a final concentration of 20 uM. A total of 23 nL of compound solution of different concentrations were transferred to the assay plates using a Kalypsys pin tool equipped with a 1,536-pin array containing 10-nL slotted pins (FP1S10, 0.457-mm diameter, 50.8 mm long; V&P Scientific). One microliter of oleic acid was added (400 uM final concentration), and the plate was lidded with stainless steel rubber gasket lined lids containing pinholes. After 18-24 h incubation at […] and 95% humidity, 4 uL of the dyes BODIPY 493/503 (Molecular Probes) and the Cell Tracker Red CMTPX dye (Molecular Probes) were added to the wells to stain lipid droplets and enumerate cell number, respectively. Fluorescence was detected by excitation of the fluorophores with a 488-nm laser on an Acumen Explorer (TTP Lab Tech). The total intensity in channel 2 (500-530 nm) reflected lipid droplet accumulation. Cells were detected using channel 3 (575-640 nm) with 5-um width and 100-um depth filters. The ratio of the number of objects in PMT channel 2 over the number of objects in PMT channel 3 was also calculated. Percent activity was computed relative to an internal control (100% inhibited lipid droplet deposition due to the presence of 20 uM Triacsin C), which was added to 32 wells/plate.

Compound	Potency
CCOc1ccc(CCNC(=O)c2cc3sccc3n2C)cc1OCC	inactive
O=C(Cc1cccs1)Nc1nc(-c2ccc(F)cc2)cs1	inactive
CC(C)(C)OC(=O)NCCOCCOCCOc1ccc(-n2ncc3c2CCCC3NC(=O)c2ccccn2)cc1 (stereo not given)	inactive
CCOC(=O)C1CCN(C(=O)C(C)(C)NC(=O)Nc2ccc(N)cc2)CC1	inactive
Cc1ccc(C)c(-c2csc(NC(=O)CSc3nnc(Nc4ccc(OC(F)(F)F)cc4)s3)n2)c1	inactive
O=C(Nc1cccc2nn(-c3ccc(F)cc3)cc12)c1ccccn1	inactive
O=C(NC1CCCc2c1cnn2-c1ccc(F)cc1F)c1cnsn1 (stereo not given)	inactive
O=C(NC1CCCc2c1cnn2-c1ccc(F)cc1F)c1ccn[nH]1 (stereo not given)	inactive
Cc1sc(NC(=O)Cc2cccs2)nc1-c1ccccc1	inactive
O=C(NC1CCCc2c1cnn2-c1ccc(F)cc1F)c1cccc(F)c1F (stereo not given)	inactive
Cc1ccc(CC(=O)Nc2nc(-c3cccs3)cs2)cc1	inactive
O=C(NC1CCCc2c1cnn2-c1ccc(F)cc1F)c1cccs1 (stereo not given)	inactive
COc1ccc(CCNC(=O)c2cc3sc(C)cc3n2C)cc1OC	inactive
CCOC(=O)C1CCN(C(=O)C(C)(C)NC(=O)Nc2cccc(C(=O)OC)c2)CC1	inactive
O=C(CSc1nnc(NCc2ccccc2)s1)Nc1nc(-c2cccc(Br)c2)cs1	inactive
COc1ccc(Cl)cc1NC(=S)N1CCN(c2ccccc2F)CC1	inactive
O=C(CSc1nnc(NCc2ccccc2)s1)Nc1nc(-c2ccc(F)c(F)c2)cs1	inactive
O=C(NC1CCCc2c1cnn2-c1ccc(F)cc1F)c1ccccc1 (stereo not given)	inactive
Cc1ccc(-c2cnc(SCC(=O)Nc3nccs3)n2Cc2ccco2)cc1	inactive
CCOC(=O)C1CCN(C(=O)C(C)(C)NC(=O)Nc2ccc3ccccc3c2)CC1	inactive

Compound	Potency
COc1ccccc1NC(=S)N1CCN(c2cc(Cl)ccc2C)CC1	inactive
COc1ccc(Cl)cc1NC(=S)N1CCN(c2ccc(F)cc2)CC1	inactive
O=C(NC1CCCc2c1cnn2-c1ccc(F)cc1F)c1ccncc1 (stereo not given)	inactive
CC(C)(C)n1ncc2c(=O)n(Cc3ccc(-c4ccccc4C#N)cc3)cnc21	inactive
COc1cccc(-n2ncc3c2CCCC3NC(=O)c2ccccn2)c1 (stereo not given)	44.5 nM [inconclusive] (active)
COc1ccc(-c2cnc(SCC(=O)Nc3nc(C)cs3)n2-c2ccccc2)cc1	inactive
O=C(NC1CCCc2c1cnn2-c1ccccc1F)c1ccc2ncccc2c1 (stereo not given)	inactive
CCOc1ccc(CCNC(=O)c2cc3sccc3[nH]2)cc1OCC	inactive
S=C(Nc1cc(Cl)ccc1Oc1ccccc1)N1CCN(c2ncccn2)CC1	inactive
COc1ccc(-c2cnc(SCC(=O)Nc3nc(C)cs3)n2Cc2ccco2)cc1	inactive
O=C(NC1CCCc2c1cnn2-c1cc(F)cc(F)c1)c1cccc2nccnc12 (stereo not given)	inactive
COCCn1c(-c2ccc(C)cc2)cnc1SCC(=O)Nc1nc(C)cs1	inactive
COc1ccc(CCNC(=O)c2cc3sccc3n2Cc2ccc(Cl)cc2)cc1OC	30.7 nM (active)
CCn1c(C(=O)NCCc2ccc(OC)c(OC)c2)cc2sccc21	inactive
Cc1cccc(-c2ccc3ncnc(NCc4cccc(F)c4)c3c2)c1	inactive
CCOC(=O)C1CCN(C(=O)C(C)(C)NC(=O)Nc2ccc3sccc3c2)CC1	inactive
O=C(Cc1cccs1)Nc1nc(-c2ccncc2)cs1	inactive
CCn1c(-c2ccc(C)cc2)cnc1SCC(=O)Nc1nc(C)cs1	inactive
CC1=C(C(=O)NC2CCCc3c2cnn3-c2ccc(F)cc2F)OCCO1 (stereo not given)	inactive
O=C(Cc1cccs1)Nc1nc(-c2ccc3c(c2)CCC3)cs1	inactive
